{"source": "the supplement of paper PMC10338343", "note": "± gives the standard deviation.", "data": [{"tested_on": "MILI (PIWIL2) piRISC loaded with L1MC piRNA (26 nt)", "assay": "pre-steady-state target cleavage rate (min^-1); guide: L1MC piRNA 5'p-UAACUAAAUACUAUGCAAGCUGUAGG; higher = faster piRNA-guided slicing of the target", "settings": "auxiliary factor: 500 nM mouse GTSF1", "experimental": "(§1)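 Cleave-'n-Seq: a library of target RNAs (target site embedded in constant flanks, ACAGCATTCCGCGTTAGTGATATCCG... 5' flank; DNA-blocked outside the site) at 0.1 nM was incubated with 1 nM active mouse MILI or MIWI piRISC (synthetic 5'-monophosphorylated piRNA guide) with or without 500 nM mouse GTSF1 at 33 °C for 1 min to 16 h. Uncleaved targets were sequenced and normalised to non-target controls, and the pooled three trials were fitted to a burst-and-steady-state model to give the pre-steady-state cleavage rate (min^-1; k3 is constrained to at most 1e-4). Sequence is the target site only; target names encode pairing extent (gX:gY) and contiguous / 1-mismatch / 2-mismatch / bulge geometry. Fits with R² ≤ 0 are excluded.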", "values": [{"sequence": "UCCUGGAUGUCCUACCAUAGUAUUUAGUAA", "pre-steady-state target cleavage rate": "0.021 ± 0.0077"}, {"sequence": "UCCUGCUACAGGAUGCAUAGUAUUUUCAAA", "pre-steady-state target cleavage rate": "0.0053 ± 0.0038"}, {"sequence": "UCCUCCUACAGCUUGCAUAGUAUUUAUUUA", "pre-steady-state target cleavage rate": "0.142 ± 0.019"}, {"sequence": "UCCUGGAACAGCUUGCAUAGUAUUUGUUA", "pre-steady-state target cleavage rate": "0.0747 ± 0.021"}, {"sequence": "UCCUGGAUGUGCUUGCAUAGUAAUUUGUUA", "pre-steady-state target cleavage rate": "0.0141 ± 0.0071"}, {"sequence": "UCCUGGUACAAGCUUGCAUAGUAUUUAGUUA", "pre-steady-state target cleavage rate": "0.196 ± 0.024"}, {"sequence": "UCCUGGAUGUCCUUGCAUAGUAUUCUAGUUA", "pre-steady-state target cleavage rate": "0.1 ± 0.022"}, {"sequence": "UCCUGGAACAGCUUGCUUAGUAUUUAGUAA", "pre-steady-state target cleavage rate": "0.238 ± 0.022"}, {"sequence": "UCCUGGAACAGGUUGCAAAGUAUUUAGUUA", "pre-steady-state target cleavage rate": "0.144 ± 0.013"}, {"sequence": "UCCUGCUACAGCUUGCAUAGUAUAUUGUUA", "pre-steady-state target cleavage rate": "0.187 ± 0.036"}, {"sequence": "UCCUGCUACAGCUUGCAUUGUAUUUACUUA", "pre-steady-state target cleavage rate": "0.12 ± 0.025"}, {"sequence": "UCCUGCAACAGCUUGCAUAGAAUUUAGUUA", "pre-steady-state target cleavage rate": "0.0925 ± 0.023"}, {"sequence": "UCCUGGAUGUGCUUGGAUAGUAUAUAGUUA", "pre-steady-state target cleavage rate": "0.118 ± 0.026"}, {"sequence": "UCCUGGAUGAGCUUGCUAUAGUAUUUAGUUA", "pre-steady-state target cleavage rate": "0.00431 ± 0.0032"}, {"sequence": "UCCUGGAACAGCUUGCUUACUAUUUAGUUA", "pre-steady-state target cleavage rate": "0.0834 ± 0.011"}, {"sequence": "UCCUGGUACAGCUUGCAAAGUAAUUAGUUA", "pre-steady-state target cleavage rate": "0.207 ± 0.03"}, {"sequence": "UCCUGGAUGAGCUUGCAUAGUAUUGAGUUA", "pre-steady-state target cleavage rate": "0.164 ± 0.036"}, {"sequence": "UCCUCCUACAGGUUGCUUAGUAUUUAGUUA", "pre-steady-state target cleavage rate": "0.237 ± 0.011"}, {"sequence": "UCCUGGAUGUGAUUGCAUAGUAUUUAGUUA", "pre-steady-state target cleavage rate": "0.115 ± 0.015"}, {"sequence": "UCCUGGAACAGCUUGCAUAGUAUUAAGAUA", "pre-steady-state target cleavage rate": "0.0769 ± 0.019"}, {"sequence": "UCCUGGAUCAGCUUGCAUAGUAUUUAGUUUA", "pre-steady-state target cleavage rate": "0.358 ± 0.025"}, {"sequence": "UCCUGCUAGAGCAUGCAUAGUAUUUAGUUA", "pre-steady-state target cleavage rate": "0.226 ± 0.018"}, {"sequence": "UCCUGGUACAGCUUGCAUAGUGUUUAGUUA", "pre-steady-state target cleavage rate": "0.162 ± 0.026"}, {"sequence": "UCCUGGUACAGCUAGCAUAGAAUUUAGUUA", "pre-steady-state target cleavage rate": "0.313 ± 0.084"}, {"sequence": "UCCUGGAUGUCCUUAGCAUAGUAUUUAGUUA", "pre-steady-state target cleavage rate": "0.0724 ± 0.016"}]}, {"tested_on": "MILI (PIWIL2) piRISC loaded with L1MC piRNA (26 nt)", "assay": "pre-steady-state target cleavage rate (min^-1); guide: L1MC piRNA 5'p-UAACUAAAUACUAUGCAAGCUGUAGG; MIWI and MILI are mouse PIWI proteins and EfPiwi is from a freshwater sponge; tags in brackets are library labels; higher = faster piRNA-guided slicing of the target", "settings": "auxiliary factor: none (no GTSF1)", "experimental": "as §1", "values": [{"sequence": "UCCUCCUACAGCUUGCAUAGUAUUUAUUUA", "pre-steady-state target cleavage rate": "0.00314 ± 0.0027"}, {"sequence": "UCCUGGUACAAGCUUGCAUAGUAUUUAGUUA", "pre-steady-state target cleavage rate": "0.0121 ± 0.0042"}, {"sequence": "UCCUGGAUGUCCUUGCAUAGUAUUCUAGUUA", "pre-steady-state target cleavage rate": "0.00384 ± 0.0034"}, {"sequence": "UCCUGGAACAGGUUGCAAAGUAUUUAGUUA", "pre-steady-state target cleavage rate": "0.00884 ± 0.003"}, {"sequence": "UCCUGCUACAGCUUGCAUUGUAUUUACUUA", "pre-steady-state target cleavage rate": "0.00348 ± 0.0023"}, {"sequence": "UCCUGGAUGUGCUUGGAUAGUAUAUAGUUA", "pre-steady-state target cleavage rate": "0.00335 ± 0.0032"}, {"sequence": "UCCUGGAACAGCUUGCUUACUAUUUAGUUA", "pre-steady-state target cleavage rate": "0.0029 ± 0.0024"}, {"sequence": "UCCUGGUACAGCUUGCAAAGUAAUUAGUUA", "pre-steady-state target cleavage rate": "0.00414 ± 0.0027"}, {"sequence": "UCCUGGAUGAGCUUGCAUAGUAUUGAGUUA", "pre-steady-state target cleavage rate": "0.00369 ± 0.0027"}, {"sequence": "UCCUCCUACAGGUUGCUUAGUAUUUAGUUA", "pre-steady-state target cleavage rate": "0.00975 ± 0.0027"}, {"sequence": "UCCUGGAUGUGAUUGCAUAGUAUUUAGUUA", "pre-steady-state target cleavage rate": "0.00851 ± 0.0026"}, {"sequence": "UCCUGGAUCAGCUUGCAUAGUAUUUAGUUUA", "pre-steady-state target cleavage rate": "0.00718 ± 0.0026"}, {"sequence": "UCCUGCUAGAGCAUGCAUAGUAUUUAGUUA", "pre-steady-state target cleavage rate": "0.00708 ± 0.0024"}, {"sequence": "UCCUGGUACAGCUUGCAUAGUGUUUAGUUA", "pre-steady-state target cleavage rate": "0.00946 ± 0.0035"}, {"sequence": "UCCUGGAUGUCCUUAGCAUAGUAUUUAGUUA", "pre-steady-state target cleavage rate": "0.00307 ± 0.0025"}]}]}
